Results published in the supplement of paper PMC10849652.
About 7,900 targets were measured; listed, in parts, are those with a hit and a random draw of the rest. About 0.6% of all pairs of compound and target were hits.

Assays:
Experiment in all cases: log2 fold change, soluble protein after heating vs DMSO (PISA); higher = thermal stabilisation; K562 cells, 10 uM, 30 min; active = over 0.2 and 3.5 SD of the protein, either way, in both replicates (recomputed)
[1] = compound: CC1=C(C=C(C=C1)NC(=O)C2=CC(=CC=C2)C(C)(C)C#N)NC3=CC4=C(C=C3)N=CN(C4=O)C
Summary of the method: (§1)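 K562 cells at 2×10^6 cells/mL were treated for 30 min with 10 μM compound, and aliquots were heated for 3 min over 48°C-58°C before pooling. Extraction used PBS with 0.5% NP-40 at 4°C, and soluble protein was the supernatant after 21,000xg for 90 min, measured by TMTpro 16plex LC-MS/MS with channel sums equalised. Thermal stability values, relative to control samples and from duplicates, are log2 fold changes.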

[2] = compound: CC1=C(C=C(C=C1)NC(=O)C2=CC(=CC=C2)N(C)C)NC(=O)C3=CC=C(C=C3)O
Summary of the method: as §1

[3] = compound: CC1=CC=C(C=C1)SC2=C3C=C(SC3=CN=C2)C(=O)N
Summary of the method: as §1

[4] = compound: CC1=NC(=CC=C1)C2=C(N=C(N2)C(C)(C)C)C3=CC4=NC=CN=C4C=C3
Summary of the method: as §1

[5] = compound: CCCCN(Cc1ccc(C(=O)NO)cc1)C(=O)Nc1ccccc1 [Nexturastat A]
Summary of the method: as §1

[6] = compound: CCCS(=O)(=O)Nc1ccc(F)c(C(=O)c2c[nH]c3ncc(-c4ccc(Cl)cc4)cc23)c1F [vemurafenib]
Summary of the method: as §1

[7] = compound: CCCS(=O)(=O)Nc1ccc(F)c(C(=O)c2c[nH]c3ncc(Cl)cc23)c1F
Summary of the method: as §1

[8] = compound: CCCc1cc(C)[nH]c(=O)c1CNC(=O)c1cc(-c2ccnc(N3CCN(C)CC3)c2)cc2c1cnn2C(C)C
Summary of the method: as §1

[9] = compound: CCN(CC)Cc1ccc2cc(COC(=O)Nc3ccc(C(=O)NO)cc3)ccc2c1 [givinostat]
Summary of the method: as §1

[10] = compound: CCN(CCCOc1ccc2c(Nc3cc(CC(=O)Nc4cccc(F)c4)[nH]n3)ncnc2c1)CCOP(=O)(O)O [barasertib]
Summary of the method: as §1

[11] = compound: CC[C@@H]1C(=O)N(C)c2cnc(Nc3ccc(C(=O)NC4CCN(C)CC4)cc3OC)nc2N1C1CCCC1
Summary of the method: as §1

[12] = compound: CC[C@@H]1C(=O)N(C)c2cnc(Nc3ccc(C(=O)N[C@H]4CC[C@H](N5CCN(CC6CC6)CC5)CC4)cc3OC)nc2N1C(C)C [volasertib]
Summary of the method: as §1

[13] = compound: CC[C@H](C)N1C=C(C2=C(C=C(C=C21)C3=CN=C(C=C3)N4CCNCC4)C(=O)NCC5=C(C=C(NC5=O)C)C)C
Summary of the method: as §1

[14] = compound: CC[C@H](C)[C@@H](C(=O)N[C@@H]([C@@H](C)O)C(=O)N[C@@H](CC(C)C)C(=O)[C@]1(CO1)C)NC(=O)[C@H]([C@@H](C)CC)N(C)C(=O)C [epoxomicin]
Summary of the method: as §1

[15] = compound: CCn1c(C(=O)N(C2CC2)C2CC2)cc2c3c(ncn3C)c(Nc3cc(C)n(C)n3)nc21
Summary of the method: as §1

[16] = compound: CCn1cc(-c2ccnc3[nH]c(-c4cccc(CN(C)C)c4)cc23)c(-c2ccc(NC(=O)N(C)C)cc2)n1
Summary of the method: as §1

[17] = compound: CN(C)CC(=O)Nc1ccc2[nH]c(=O)c3ccccc3c2c1
Summary of the method: as §1

[18] = compound: CN(CCOC1=CC=C(C=C1)C[C@H]2C(=O)NC(=O)S2)C3=CC=CC=N3 (racemic) [rosiglitazone]
Summary of the method: as §1

[19] = compound: CN1C2=C(C3=C1C(=O)N(N=C3)CC4=CC(=CC=C4)N)SC(=C2)S(=O)C
Summary of the method: as §1

[20] = compound: CN1CCC(CNc2ccc3ncc(-c4cccc(OC(F)(F)F)c4)n3n2)CC1
Summary of the method: as §1

Measured: log2 fold change

SPG21 (UniProt Q9NZD8)
UniProt Q9NZD8, sequence (Q9NZD8 whole entry, looked up): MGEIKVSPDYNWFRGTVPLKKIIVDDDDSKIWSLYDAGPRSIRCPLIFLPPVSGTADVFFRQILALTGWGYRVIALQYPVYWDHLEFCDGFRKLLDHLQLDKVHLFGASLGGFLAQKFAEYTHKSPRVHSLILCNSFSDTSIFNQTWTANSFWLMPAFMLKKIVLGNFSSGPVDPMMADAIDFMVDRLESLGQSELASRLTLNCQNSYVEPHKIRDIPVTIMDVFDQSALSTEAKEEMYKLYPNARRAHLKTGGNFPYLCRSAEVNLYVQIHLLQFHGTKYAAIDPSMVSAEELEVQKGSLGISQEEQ
inactive: [1] -0.108 | [2] -0.157 | [3] -0.003 | [4] 0.057 | [5] 0.016 | [6] 0.044 | [7] -0.044 | [8] 0.057 | [9] -0.014 | [10] 0.026 | [11] -0.082 | [13] 0.065 | [15] -0.013 | [16] 0.037 | [17] 0.018 | [18] 0.123 | [19] -0.098 | [20] -0.21
active: [12] -0.615 | [14] 0.315

SLC25A4 (UniProt P12235)
UniProt P12235, sequence (P12235 whole entry, looked up): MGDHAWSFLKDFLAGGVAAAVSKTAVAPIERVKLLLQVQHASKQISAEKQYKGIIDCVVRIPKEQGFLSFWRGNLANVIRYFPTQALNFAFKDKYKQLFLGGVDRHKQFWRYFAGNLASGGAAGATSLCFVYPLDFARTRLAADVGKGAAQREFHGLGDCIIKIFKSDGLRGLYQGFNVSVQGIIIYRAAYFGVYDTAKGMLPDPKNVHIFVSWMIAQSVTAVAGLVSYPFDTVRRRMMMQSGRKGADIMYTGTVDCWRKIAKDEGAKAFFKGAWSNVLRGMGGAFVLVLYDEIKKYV
inactive: [1] 0.041 | [2] 0.029 | [3] 0.073 | [4] 0.017 | [6] -0.028 | [7] -0.02 | [8] -0.032 | [9] -0.049 | [10] -0.009 | [11] -0.012 | [12] 0.06 | [13] -0.024 | [14] 0.009 | [15] 0.034 | [16] 0.037 | [17] -0.053 | [18] -0.001 | [19] -0.038 | [20] -0.001
active: [5] -0.228

STRN (UniProt O43815)
inactive: [1] -0.019 | [2] -0.046 | [3] 0.019 | [4] -0.024 | [5] 0.001 | [6] 0.073 | [7] 0.035 | [8] -0.038 | [9] 0.002 | [10] 0.045 | [11] -0.031 | [12] -0.031 | [13] 0.026 | [14] 0.046 | [15] 0.007 | [16] -0.046 | [17] 0.02 | [18] 0.003 | [19] -0.031 | [20] 0.073

SRPRA (UniProt P08240)
inactive: [1] 0.089 | [2] -0.06 | [3] 0.018 | [4] 0.047 | [5] 0 | [6] 0.038 | [7] 0.069 | [8] 0.001 | [9] 0.018 | [10] 0.04 | [11] -0.116 | [12] -0.107 | [13] 0.007 | [14] 0.02 | [15] -0.07 | [16] -0.036 | [17] 0.032 | [18] -0.002 | [19] -0.055 | [20] 0.009

SLC7A6 (UniProt Q92536)
inactive: [1] 0.021 | [2] 0.027 | [3] 0.023 | [4] 0.017 | [5] 0.05 | [6] 0.03 | [7] -0.046 | [8] -0.005 | [9] 0.012 | [10] 0.036 | [11] 0.048 | [12] 0.042 | [13] -0.099 | [14] 0.211 | [15] 0.014 | [16] -0.018 | [17] 0.04 | [18] 0.023 | [19] -0.036 | [20] 0.122

TBC1D15 isoform 3 (UniProt Q8TC07)
UniProt Q8TC07, sequence (Q8TC07 whole entry, looked up): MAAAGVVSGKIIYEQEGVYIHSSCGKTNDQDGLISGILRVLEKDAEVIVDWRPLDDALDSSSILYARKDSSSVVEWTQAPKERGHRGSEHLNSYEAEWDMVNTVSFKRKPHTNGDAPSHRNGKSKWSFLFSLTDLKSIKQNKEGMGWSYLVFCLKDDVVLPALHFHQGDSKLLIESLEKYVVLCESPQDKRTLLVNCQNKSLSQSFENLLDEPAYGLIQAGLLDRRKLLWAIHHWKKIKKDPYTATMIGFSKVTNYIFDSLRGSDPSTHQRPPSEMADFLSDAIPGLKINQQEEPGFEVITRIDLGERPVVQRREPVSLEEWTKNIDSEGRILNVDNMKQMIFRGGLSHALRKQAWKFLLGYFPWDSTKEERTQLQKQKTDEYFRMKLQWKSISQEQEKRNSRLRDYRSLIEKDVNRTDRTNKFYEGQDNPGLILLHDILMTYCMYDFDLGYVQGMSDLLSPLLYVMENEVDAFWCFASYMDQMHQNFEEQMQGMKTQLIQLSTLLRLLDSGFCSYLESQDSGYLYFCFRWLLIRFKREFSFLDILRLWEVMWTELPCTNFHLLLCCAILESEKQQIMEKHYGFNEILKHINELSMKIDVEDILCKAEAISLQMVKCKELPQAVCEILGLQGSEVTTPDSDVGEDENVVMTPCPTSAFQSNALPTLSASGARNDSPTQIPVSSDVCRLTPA
active: [12] -0.485 | [20] -0.241
inactive: [1] 0.076 | [2] -0.028 | [3] -0.003 | [4] -0.019 | [5] 0.002 | [6] 0.049 | [7] 0.12 | [8] -0.015 | [9] 0.046 | [10] 0.068 | [11] -0.221 | [13] 0.04 | [14] 0.004 | [15] -0.081 | [16] -0.024 | [17] 0.031 | [18] 0.05 | [19] 0.018

STK39 (UniProt Q9UEW8)
inactive: [1] -0.049 | [2] 0.006 | [3] -0.016 | [4] 0.033 | [5] 0.018 | [6] 0.015 | [7] 0.032 | [8] 0.053 | [9] 0.033 | [10] 0.033 | [11] -0.062 | [12] -0.139 | [13] 0.023 | [14] 0.054 | [15] -0.055 | [16] -0.036 | [17] -0.011 | [18] 0.049 | [19] 0.005
active: [20] -0.25

TAOK3 (UniProt Q9H2K8)
UniProt Q9H2K8, sequence (Q9H2K8 whole entry, looked up): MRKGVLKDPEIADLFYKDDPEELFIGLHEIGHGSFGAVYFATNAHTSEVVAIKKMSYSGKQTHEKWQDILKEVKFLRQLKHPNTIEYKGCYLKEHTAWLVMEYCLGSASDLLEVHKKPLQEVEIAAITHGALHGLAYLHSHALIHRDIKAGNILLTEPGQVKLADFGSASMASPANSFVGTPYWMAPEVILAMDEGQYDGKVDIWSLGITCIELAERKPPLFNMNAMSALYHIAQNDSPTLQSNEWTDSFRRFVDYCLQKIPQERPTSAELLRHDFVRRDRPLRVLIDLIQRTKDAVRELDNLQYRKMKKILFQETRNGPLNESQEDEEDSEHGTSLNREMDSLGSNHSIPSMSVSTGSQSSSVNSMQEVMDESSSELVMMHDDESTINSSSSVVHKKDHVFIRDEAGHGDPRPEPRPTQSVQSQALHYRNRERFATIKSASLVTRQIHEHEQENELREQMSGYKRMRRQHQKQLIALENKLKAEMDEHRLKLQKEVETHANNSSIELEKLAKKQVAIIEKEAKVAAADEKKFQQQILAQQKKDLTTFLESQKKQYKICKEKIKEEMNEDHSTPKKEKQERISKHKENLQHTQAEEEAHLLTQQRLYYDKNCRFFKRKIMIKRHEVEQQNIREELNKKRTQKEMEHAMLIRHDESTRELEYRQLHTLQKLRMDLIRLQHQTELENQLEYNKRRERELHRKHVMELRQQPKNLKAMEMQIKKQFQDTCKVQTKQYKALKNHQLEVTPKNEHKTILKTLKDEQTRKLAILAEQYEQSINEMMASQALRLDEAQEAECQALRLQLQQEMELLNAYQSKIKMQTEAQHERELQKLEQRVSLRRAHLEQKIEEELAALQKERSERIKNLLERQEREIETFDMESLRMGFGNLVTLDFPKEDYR
inactive: [1] 0.028 | [2] -0.031 | [3] 0.078 | [4] 0.059 | [5] -0.054 | [6] 0.092 | [7] 0.115 | [8] 0 | [9] -0.019 | [10] 0.027 | [11] -0.005 | [12] -0.083 | [13] 0.058 | [14] 0.007 | [15] 0.007 | [16] -0.019 | [17] 0.059 | [18] 0.001 | [19] -0.067 | [20] -0.059

SRPRB (UniProt Q9Y5M8)
inactive: [1] 0.096 | [2] -0.051 | [3] 0.025 | [4] 0.092 | [5] -0.035 | [6] 0.061 | [7] 0.073 | [8] 0.035 | [9] -0.127 | [10] 0.027 | [11] -0.141 | [12] -0.048 | [13] 0.031 | [14] 0.1 | [15] -0.046 | [16] -0.134 | [17] 0.042 | [18] 0.002 | [19] -0.05 | [20] 0.051

STAT5A (UniProt P42229)
UniProt P42229, sequence (P42229 whole entry, looked up): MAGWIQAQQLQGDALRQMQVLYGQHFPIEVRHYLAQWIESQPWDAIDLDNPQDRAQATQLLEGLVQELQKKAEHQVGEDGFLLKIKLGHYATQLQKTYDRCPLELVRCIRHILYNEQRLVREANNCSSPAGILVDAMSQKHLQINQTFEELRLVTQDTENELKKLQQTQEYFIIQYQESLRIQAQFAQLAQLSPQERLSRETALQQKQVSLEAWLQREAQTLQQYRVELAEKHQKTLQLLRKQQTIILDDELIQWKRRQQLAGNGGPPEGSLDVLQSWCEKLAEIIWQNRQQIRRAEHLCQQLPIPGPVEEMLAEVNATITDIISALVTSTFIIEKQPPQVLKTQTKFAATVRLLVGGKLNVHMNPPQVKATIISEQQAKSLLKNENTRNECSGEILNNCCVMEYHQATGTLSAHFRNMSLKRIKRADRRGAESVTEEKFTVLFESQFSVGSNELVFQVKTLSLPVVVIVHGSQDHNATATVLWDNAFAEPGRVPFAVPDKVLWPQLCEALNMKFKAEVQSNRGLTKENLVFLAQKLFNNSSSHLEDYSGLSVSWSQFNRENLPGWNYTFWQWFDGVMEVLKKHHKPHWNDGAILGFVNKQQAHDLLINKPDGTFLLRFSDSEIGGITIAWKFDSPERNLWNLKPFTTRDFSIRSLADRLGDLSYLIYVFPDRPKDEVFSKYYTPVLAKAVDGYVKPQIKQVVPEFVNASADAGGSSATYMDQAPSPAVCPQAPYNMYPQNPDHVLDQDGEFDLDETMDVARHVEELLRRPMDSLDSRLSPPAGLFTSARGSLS
inactive: [1] -0.033 | [2] -0.113 | [3] 0.072 | [4] 0.011 | [5] -0.009 | [6] 0.067 | [7] 0.067 | [8] 0.141 | [9] 0.156 | [10] 0.096 | [11] -0.225 | [13] 0.121 | [14] 0.072 | [15] -0.072 | [16] 0.041 | [17] 0.074 | [18] 0.056 | [19] -0.005 | [20] -0.109
active: [12] -0.633

STXBP5 (UniProt Q5T5C0)
active: [12] -0.344
inactive: [1] -0.021 | [2] -0.041 | [3] -0.007 | [4] -0.006 | [5] -0.002 | [6] -0.038 | [7] 0.013 | [8] -0.006 | [9] 0.022 | [10] -0.004 | [11] -0.085 | [13] 0.021 | [14] 0.151 | [15] -0.019 | [16] 0.046 | [17] 0.033 | [18] 0.007 | [19] 0.015 | [20] -0.006

SOAT1 (UniProt P35610)
UniProt P35610, sequence (P35610 whole entry, looked up): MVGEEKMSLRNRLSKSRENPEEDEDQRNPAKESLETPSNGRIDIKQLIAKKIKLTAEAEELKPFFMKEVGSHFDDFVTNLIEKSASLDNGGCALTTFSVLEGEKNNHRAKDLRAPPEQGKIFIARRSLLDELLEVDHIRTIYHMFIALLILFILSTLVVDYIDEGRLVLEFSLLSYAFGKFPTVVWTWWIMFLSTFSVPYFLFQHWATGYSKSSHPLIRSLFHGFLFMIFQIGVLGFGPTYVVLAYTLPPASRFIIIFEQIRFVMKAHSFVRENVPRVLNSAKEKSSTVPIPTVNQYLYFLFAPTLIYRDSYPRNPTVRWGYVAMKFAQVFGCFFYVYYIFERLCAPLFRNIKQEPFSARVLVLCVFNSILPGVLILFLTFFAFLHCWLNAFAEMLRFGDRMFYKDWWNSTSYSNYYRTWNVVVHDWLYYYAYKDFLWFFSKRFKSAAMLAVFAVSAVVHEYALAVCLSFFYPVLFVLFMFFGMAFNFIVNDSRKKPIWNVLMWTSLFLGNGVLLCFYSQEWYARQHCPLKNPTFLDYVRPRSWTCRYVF
inactive: [1] 0.259 | [2] -0.044 | [3] 0.038 | [4] -0.03 | [5] 0.002 | [6] -0.036 | [7] -0.015 | [8] -0.137 | [9] 0.152 | [10] 0.001 | [11] -0.017 | [12] 0.053 | [13] -0.094 | [14] 0.029 | [15] 0.009 | [16] 0.013 | [17] -0.04 | [18] -0.016 | [19] -0.051 | [20] -0.09

TBRG4 (UniProt Q969Z0)
UniProt Q969Z0, sequence (Q969Z0 whole entry, looked up): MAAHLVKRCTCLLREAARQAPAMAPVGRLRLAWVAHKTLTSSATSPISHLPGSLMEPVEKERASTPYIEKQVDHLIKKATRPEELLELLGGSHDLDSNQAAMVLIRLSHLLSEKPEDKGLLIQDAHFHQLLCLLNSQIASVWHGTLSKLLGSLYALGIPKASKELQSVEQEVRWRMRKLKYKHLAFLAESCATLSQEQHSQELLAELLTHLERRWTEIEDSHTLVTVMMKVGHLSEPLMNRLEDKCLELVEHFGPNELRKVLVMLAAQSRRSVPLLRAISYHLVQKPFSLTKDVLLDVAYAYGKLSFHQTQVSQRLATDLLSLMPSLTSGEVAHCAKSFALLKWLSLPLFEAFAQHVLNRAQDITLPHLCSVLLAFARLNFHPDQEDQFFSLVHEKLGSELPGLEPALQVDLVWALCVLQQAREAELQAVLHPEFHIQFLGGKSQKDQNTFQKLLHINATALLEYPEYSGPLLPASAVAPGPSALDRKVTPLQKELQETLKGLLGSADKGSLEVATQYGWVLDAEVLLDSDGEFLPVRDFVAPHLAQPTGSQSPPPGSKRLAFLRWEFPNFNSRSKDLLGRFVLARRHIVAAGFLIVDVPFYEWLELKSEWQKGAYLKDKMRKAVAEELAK
inactive: [1] 0.08 | [2] -0.006 | [3] 0.073 | [4] 0.151 | [5] -0.072 | [6] 0.05 | [7] 0.185 | [8] -0.059 | [9] 0.099 | [10] 0.125 | [11] -0.361 | [12] -0.583 | [13] -0.003 | [14] 0.12 | [15] -0.034 | [16] 0.009 | [17] 0.111 | [18] 0.073 | [19] 0.047
active: [20] -1.19

SSX2 (UniProt Q16385)
UniProt Q16385, sequence (Q16385 whole entry, looked up): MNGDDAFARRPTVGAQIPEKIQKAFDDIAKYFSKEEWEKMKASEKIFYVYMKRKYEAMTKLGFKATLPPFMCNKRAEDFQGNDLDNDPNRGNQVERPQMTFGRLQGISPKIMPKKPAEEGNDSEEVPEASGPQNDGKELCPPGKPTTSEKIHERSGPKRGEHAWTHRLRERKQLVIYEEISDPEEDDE
active: [5] -0.254
inactive: [1] 0.021 | [2] -0.013 | [3] 0.011 | [4] 0.073 | [6] 0.046 | [7] 0.035 | [8] -0.016 | [9] -0.099 | [10] 0.018 | [11] -0.046 | [12] -0.102 | [13] 0.071 | [14] 0.131 | [15] 0.007 | [16] -0.036 | [17] 0.007 | [18] 0.045 | [19] -0.06 | [20] 0.021

SUPT5H (UniProt O00267)
active: [12] -0.224
inactive: [1] 0.004 | [2] -0.054 | [3] 0.006 | [4] 0.013 | [5] -0.067 | [6] 0.008 | [7] 0.068 | [8] -0.028 | [9] 0.035 | [10] 0.04 | [11] -0.018 | [13] 0.084 | [14] 0.062 | [15] -0.054 | [16] -0.065 | [17] 0.056 | [18] 0.057 | [19] -0.056 | [20] -0.117

SQSTM1 (UniProt Q13501)
UniProt Q13501, sequence (Q13501 whole entry, looked up): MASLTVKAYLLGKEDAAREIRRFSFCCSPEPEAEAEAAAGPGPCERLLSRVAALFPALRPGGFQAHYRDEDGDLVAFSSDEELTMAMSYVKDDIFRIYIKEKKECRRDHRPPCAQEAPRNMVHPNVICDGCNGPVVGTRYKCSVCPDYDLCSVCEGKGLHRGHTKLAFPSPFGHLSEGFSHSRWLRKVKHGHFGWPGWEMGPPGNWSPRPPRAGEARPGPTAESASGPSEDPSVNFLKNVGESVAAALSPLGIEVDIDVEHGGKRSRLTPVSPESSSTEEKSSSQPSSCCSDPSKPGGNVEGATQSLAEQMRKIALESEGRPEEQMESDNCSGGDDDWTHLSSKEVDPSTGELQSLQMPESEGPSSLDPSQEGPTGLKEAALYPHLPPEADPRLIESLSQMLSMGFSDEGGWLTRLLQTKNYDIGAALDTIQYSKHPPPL
inactive: [1] 0.04 | [2] -0.065 | [3] -0.054 | [4] -0.012 | [5] 0.102 | [6] 0.064 | [7] 0.047 | [8] 0.103 | [9] -0.027 | [10] 0.032 | [11] -0.09 | [12] -0.204 | [13] 0.021 | [14] -0.056 | [15] 0.041 | [16] -0.112 | [17] 0.042 | [18] 0.012 | [19] 0.043 | [20] -0.022
